# Measurements: PubChem BioAssay AID1159580 (chemical genetic matrix, 2015)
# Screen size: about 5,500 compounds; about 2,000 (36%) were called active. About 18% were inconclusive and are not listed. This is one part of the list. A number with no mark means an inactive call. Rule as the data show it: active = normalized growth mostly below about 0.91 (no sharp cut-off); inconclusive = no clear call, values can overlap the other calls; inactive = mostly above about 0.92.
# Test: chemical genetic growth profiling, strain panel (AID 1159580);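 also: tested at 20 µM; growth read once vehicle control cultures reached saturation at 30 °C; 1 = growth at the plate median or of vehicle wells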
# Conditions: S. cerevisiae deletion strains, growth OD
compound,measurement,setting,value
COc1ccc(-c2oc3ccccc3c(=O)c2O)cc1OC,normalized growth,"locus YAL021C, strain ccr4, stronger effect = lower value",0.164 (active)
same,normalized growth,"locus YAL026C, strain drs2, stronger effect = lower value",0.512 (active)
same,normalized growth,"locus YAL030W, strain snc1, stronger effect = lower value",0.739 (active)
same,normalized growth,"locus YBL061C, strain skt5, stronger effect = lower value",0.631 (active)
same,normalized growth,"locus YBR009C, strain hhf1, stronger effect = lower value",0.639 (active)
same,normalized growth,"locus YBR023C, strain chs3, stronger effect = lower value",0.587 (active)
same,normalized growth,"locus YBR171W, strain sec66, stronger effect = lower value",0.848 (active)
same,normalized growth,"locus YBR231C, strain swc5, stronger effect = lower value",0.509 (active)
same,normalized growth,"locus YBR279W, strain paf1, stronger effect = lower value",0.697 (active)
same,normalized growth,"locus YCL011C, strain gbp2, stronger effect = lower value",0.617 (active)
same,normalized growth,"locus YCL016C, strain dcc1, stronger effect = lower value",0.782 (active)
same,normalized growth,"locus YCL061C, strain MRC1, stronger effect = lower value",0.753 (active)
same,normalized growth,"locus YCL069W, strain vba3, stronger effect = lower value",0.762 (active)
same,normalized growth,"locus YCR088W, strain abp1, stronger effect = lower value",0.865 (active)
same,normalized growth,"locus YDL005C, strain med2, stronger effect = lower value",0.915
same,normalized growth,"locus YDL040C, strain nat1, stronger effect = lower value",0.902 (active)
same,normalized growth,"locus YDR001C, strain nth1, stronger effect = lower value",0.914 (active)
same,normalized growth,"locus YDR069C, strain doa4, stronger effect = lower value",0.175 (active)
same,normalized growth,"locus YDR137W, strain rgp1, stronger effect = lower value",0.505 (active)
same,normalized growth,"locus YDR159W, strain sac3, stronger effect = lower value",0.748 (active)
same,normalized growth,"locus YDR195W, strain ref2",0.809 (active)
same,normalized growth,"locus YDR297W, strain sur2, stronger effect = lower value",0.557 (active)
same,normalized growth,"locus YDR334W, strain swr1, stronger effect = lower value",0.524 (active)
same,normalized growth,"locus YDR335W, strain msn5, stronger effect = lower value",0.683 (active)
same,normalized growth,"locus YDR392W, strain spt3, stronger effect = lower value",0.553 (active)
same,normalized growth,"locus YEL003W, strain gim4, stronger effect = lower value",0.6 (active)
same,normalized growth,"locus YEL037C, strain rad23, stronger effect = lower value",0.692 (active)
same,normalized growth,"locus YEL061C, strain CIN8 (second series), stronger effect = lower value",0.882 (active)
same,normalized growth,"locus YER015W, strain faa2, stronger effect = lower value",0.4 (active)
same,normalized growth,"locus YER016W, strain bim1, stronger effect = lower value",0.826 (active)
same,normalized growth,"locus YER111C, strain swi4, stronger effect = lower value",0.696 (active)
same,normalized growth,"locus YER155C, strain BEM2 (second series), stronger effect = lower value",0.687 (active)
same,normalized growth,"locus YFR010W, strain ubp6, stronger effect = lower value",0.633 (active)
same,normalized growth,"locus YGL167C, strain pmr1, stronger effect = lower value",0.742 (active)
same,normalized growth,"locus YGL173C, strain kem1, stronger effect = lower value",0.37 (active)
same,normalized growth,"locus YGL227W, strain vid30, stronger effect = lower value",0.949
same,normalized growth,"locus YGL240W, strain doc1, stronger effect = lower value",0.772 (active)
same,normalized growth,"locus YGL253W, strain hxk2, stronger effect = lower value",0.544 (active)
same,normalized growth,"locus YHR013C, strain ard1, stronger effect = lower value",0.466 (active)
same,normalized growth,"locus YHR027C, strain rpn1, stronger effect = lower value",0.315 (active)
same,normalized growth,"locus YHR030C, strain SLT2, stronger effect = lower value",1.01
same,normalized growth,"locus YHR079C, strain IRE1, stronger effect = lower value",0.983
same,normalized growth,"locus YHR142W, strain chs7, stronger effect = lower value",0.533 (active)
same,normalized growth,"locus YJL092W, strain hpr5, stronger effect = lower value",0.812 (active)
same,normalized growth,"locus YJL095W, strain BCK1 (second series), stronger effect = lower value",0.548 (active)
same,normalized growth,"locus YJL095W, strain BCK1, stronger effect = lower value",0.962
same,normalized growth,"locus YJL115W, strain asf1, stronger effect = lower value",0.901 (active)
same,normalized growth,"locus YJL129C, strain trk1, stronger effect = lower value",0.721 (active)
same,normalized growth,"locus YJL154C, strain vps35, stronger effect = lower value",0.809 (active)
same,normalized growth,"locus YJL164C, strain tpk1, stronger effect = lower value",0.497 (active)
same,normalized growth,"locus YJL166W, strain qcr8, stronger effect = lower value",0.527 (active)
same,normalized growth,"locus YJL187C, strain SWE1, stronger effect = lower value",0.635 (active)
same,normalized growth,"locus YJR066W, strain TOR1, stronger effect = lower value",0.948
same,normalized growth,"locus YKL160W, strain elf1, stronger effect = lower value",0.766 (active)
same,normalized growth,"locus YKR026C, strain gcn3, stronger effect = lower value",0.915 (active)
same,normalized growth,"locus YKR091W, strain srl3, stronger effect = lower value",0.875 (active)
same,normalized growth,"locus YLL001W, strain dnm1, stronger effect = lower value",0.692 (active)
same,normalized growth,"locus YLL026W, stronger effect = lower value",0.798 (active)
same,normalized growth,"locus YLL041C, strain sdh2, stronger effect = lower value",0.85 (active)
same,normalized growth,"locus YLR027C, strain aat2, stronger effect = lower value",0.673 (active)
same,normalized growth,"locus YLR113W, strain HOG1, stronger effect = lower value",0.957
same,normalized growth,"locus YLR221C, strain rsa3, stronger effect = lower value",0.644 (active)
same,normalized growth,"locus YLR258W, strain gsy2, stronger effect = lower value",0.733 (active)
same,normalized growth,"locus YLR262C, strain YPT6 (second series), stronger effect = lower value",0.371 (active)
same,normalized growth,"locus YLR320W, strain mms22, stronger effect = lower value",0.537 (active)
same,normalized growth,"locus YLR342W, strain FKS1, stronger effect = lower value",0.61 (active)
same,normalized growth,"locus YLR357W, strain rsc2, stronger effect = lower value",0.626 (active)
same,normalized growth,"locus YLR370C, strain arc18, stronger effect = lower value",0.785 (active)
same,normalized growth,"locus YLR384C, strain iki3, stronger effect = lower value",0.76 (active)
same,normalized growth,"locus YML120C, strain ndi1, stronger effect = lower value",0.72 (active)
same,normalized growth,"locus YMR058W, strain fet3, stronger effect = lower value",0.113 (active)
same,normalized growth,"locus YMR125W, strain sto1, stronger effect = lower value",0.932
same,normalized growth,"locus YMR129W, stronger effect = lower value",0.825 (active)
same,normalized growth,"locus YMR205C, strain PFK2, stronger effect = lower value",0.369 (active)
same,normalized growth,"locus YMR231W, strain pep5, stronger effect = lower value",0.555 (active)
same,normalized growth,"locus YNL071W, strain lat1, stronger effect = lower value",0.715 (active)
same,normalized growth,"locus YNL183C, strain NPR1, stronger effect = lower value",0.907
same,normalized growth,"locus YNL209W, strain ssb2, stronger effect = lower value",0.222 (active)
same,normalized growth,"locus YNL248C, strain rpa49, stronger effect = lower value",0.783 (active)
same,normalized growth,"locus YNL322C, strain KRE1 (second series), stronger effect = lower value",0.776 (active)
same,normalized growth,"locus YNR049C, strain mso1, stronger effect = lower value",0.889 (active)
same,normalized growth,"locus YOR001W, strain rrp6, stronger effect = lower value",0.678 (active)
same,normalized growth,"locus YOR070C, strain gyp1, stronger effect = lower value",0.772 (active)
same,normalized growth,"locus YOR080W, strain dia2, stronger effect = lower value",0.445 (active)
same,normalized growth,"locus YOR083W, strain WHI5, stronger effect = lower value",0.617 (active)
same,normalized growth,"locus YOR106W, strain vam3, stronger effect = lower value",0.203 (active)
same,normalized growth,"locus YOR231W, strain MKK1, stronger effect = lower value",0.996
same,normalized growth,"locus YOR265W, strain rbl2, stronger effect = lower value",0.655 (active)
same,normalized growth,"locus YOR270C, strain vph1, stronger effect = lower value",0.32 (active)
same,normalized growth,"locus YOR290C, strain snf2, stronger effect = lower value",0.607 (active)
same,normalized growth,"locus YPL051W, strain arl3, stronger effect = lower value",0.371 (active)
same,normalized growth,"locus YPL078C, strain atp4, stronger effect = lower value",0.74 (active)
same,normalized growth,"locus YPL106C, strain sse1, stronger effect = lower value",0.572 (active)
same,normalized growth,"locus YPL240C, strain hsp82, stronger effect = lower value",0.771 (active)
same,normalized growth,"locus YPL256C, strain CLN2, stronger effect = lower value",0.994
